Hit rate of the full screen: of about 5,500 compounds, about 2,000 (36%) were called active. Another 18% or so got no clear call; they are omitted. Rule as the data show it: active = normalized growth mostly below about 0.91 (no sharp cut-off); inconclusive = no clear call, values can overlap the other calls; inactive = mostly above about 0.92. Some of the results follow.
Experiment: chemical genetic growth profiling, strain panel (AID 1159580);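 also: tested at 20 µM; growth read once vehicle control cultures reached saturation at 30 °C; 1 = growth at the plate median or of vehicle wells; lower values mean less growth of the strain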
Settings: S. cerevisiae deletion strains, growth OD

Measured: normalized growth

O=c1c(-c2ccc3c(c2)OCO3)coc2cc(O)ccc12
inactive: locus YAL013W, strain DEP1, stronger effect = lower value 1 | locus YAL021C, strain ccr4, stronger effect = lower value 0.994 | locus YAL026C, strain drs2, stronger effect = lower value 1 | locus YAL030W, strain snc1, stronger effect = lower value 0.991 | locus YBL061C, strain skt5, stronger effect = lower value 0.99 | locus YBR009C, strain hhf1, stronger effect = lower value 0.978 | locus YBR021W, strain FUR4, stronger effect = lower value 0.991 | locus YBR023C, strain chs3, stronger effect = lower value 0.996 | locus YBR171W, strain sec66, stronger effect = lower value 1 | locus YBR229C, strain ROT2, stronger effect = lower value 0.989 | locus YBR231C, strain swc5, stronger effect = lower value 0.985 | locus YBR279W, strain paf1, stronger effect = lower value 0.994 | locus YCL011C, strain gbp2, stronger effect = lower value 0.999 | locus YCL016C, strain dcc1, stronger effect = lower value 0.993 | locus YCL029C, strain bik1, stronger effect = lower value 0.969 | locus YCL061C, strain MRC1, stronger effect = lower value 0.998 | locus YCL069W, strain vba3, stronger effect = lower value 1 | locus YCR088W, strain abp1, stronger effect = lower value 0.998 | locus YDL005C, strain med2, stronger effect = lower value 0.984 | locus YDL035C, strain GPR1, stronger effect = lower value 1 | locus YDL040C, strain nat1, stronger effect = lower value 0.993 | locus YDL074C, strain BRE1, stronger effect = lower value 1.04 | locus YDL101C, strain DUN1, stronger effect = lower value 0.998 | locus YDL134C, strain PPH21, stronger effect = lower value 1 | locus YDL185W, strain tfp1, stronger effect = lower value 0.981 | locus YDL192W, strain arf1, stronger effect = lower value 0.977 | locus YDR001C, strain nth1, stronger effect = lower value 1.01 | locus YDR069C, strain doa4, stronger effect = lower value 0.977 | locus YDR101C, strain arx1, stronger effect = lower value 0.98 | locus YDR137W, strain rgp1, stronger effect = lower value 0.979 | locus YDR150W, strain NUM1, stronger effect = lower value 0.995 | locus YDR159W, strain sac3, stronger effect = lower value 0.96 | locus YDR162C, strain NBP2, stronger effect = lower value 1.01 | locus YDR195W, strain ref2 0.957 | locus YDR297W, strain sur2, stronger effect = lower value 0.989 | locus YDR318W, strain mcm21, stronger effect = lower value 0.972 | locus YDR334W, strain swr1, stronger effect = lower value 1 | locus YDR335W, strain msn5, stronger effect = lower value 1 | locus YDR388W, stronger effect = lower value 0.973 | locus YDR392W, strain spt3, stronger effect = lower value 0.919 | locus YDR502C, strain sam2, stronger effect = lower value 0.992 | locus YEL003W, strain gim4, stronger effect = lower value 1 | locus YEL037C, strain rad23, stronger effect = lower value 1 | locus YEL061C, strain CIN8 (second series), stronger effect = lower value 1.01 | locus YEL061C, strain CIN8, stronger effect = lower value 0.998 | locus YER015W, strain faa2, stronger effect = lower value 0.99 | locus YER016W, strain bim1, stronger effect = lower value 0.988 | locus YER110C, stronger effect = lower value 0.979 | locus YER111C, strain swi4, stronger effect = lower value 1 | locus YER155C, strain BEM2 (second series), stronger effect = lower value 0.974 | locus YER155C, strain BEM2, stronger effect = lower value 0.995 | locus YER167W, strain BCK2, stronger effect = lower value 0.983 | locus YFR010W, strain ubp6, stronger effect = lower value 1 | locus YGL078C, strain dbp3, stronger effect = lower value 0.98 | locus YGL086W, strain mad1, stronger effect = lower value 0.983 | locus YGL167C, strain pmr1, stronger effect = lower value 0.988 | locus YGL173C, strain kem1, stronger effect = lower value 0.995 | locus YGL227W, strain vid30, stronger effect = lower value 1 | locus YGL240W, strain doc1, stronger effect = lower value 0.952 | locus YGL248W, strain PDE1, stronger effect = lower value 0.991 | locus YGL253W, strain hxk2, stronger effect = lower value 1 | locus YGR078C, strain PAC10, stronger effect = lower value 1.01 | locus YGR135W, strain pre9, stronger effect = lower value 0.987 | locus YGR229C, strain SMI1, stronger effect = lower value 1.03 | locus YGR252W, strain gcn5, stronger effect = lower value 0.932 | locus YHR013C, strain ard1, stronger effect = lower value 0.96 | locus YHR027C, strain rpn1, stronger effect = lower value 0.994 | locus YHR030C, strain SLT2, stronger effect = lower value 0.998 | locus YHR079C, strain IRE1 (second series), stronger effect = lower value 0.964 | locus YHR094C, strain hxt1, stronger effect = lower value 0.981 | locus YHR129C, strain ARP1, stronger effect = lower value 1 | locus YHR142W, strain chs7, stronger effect = lower value 1.01 | locus YHR200W, strain rpn10, stronger effect = lower value 0.978 | locus YIL066C, strain RNR3, stronger effect = lower value 0.998 | locus YIL073C, strain SPO22, stronger effect = lower value 0.93 | locus YIL125W, strain kgd1, stronger effect = lower value 0.993 | locus YIR030C, strain dcg1, stronger effect = lower value 0.984 | locus YJL092W, strain hpr5, stronger effect = lower value 1.01 | locus YJL095W, strain BCK1 (second series), stronger effect = lower value 0.989 | locus YJL095W, strain BCK1, stronger effect = lower value 1.04 | locus YJL115W, strain asf1, stronger effect = lower value 0.995 | locus YJL129C, strain trk1, stronger effect = lower value 0.99 | locus YJL134W, strain LCB3, stronger effect = lower value 0.991 | locus YJL154C, strain vps35, stronger effect = lower value 1.01 | locus YJL164C, strain tpk1, stronger effect = lower value 0.979 | locus YJL166W, strain qcr8, stronger effect = lower value 0.974 | locus YJL168C, strain set2, stronger effect = lower value 0.983 | locus YJL187C, strain SWE1 (second series), stronger effect = lower value 1 | locus YJL187C, strain SWE1, stronger effect = lower value 0.987
